Experimental data published in PubChem BioAssay AID686978 (National Center for Advancing Translational Sciences (NCATS), 2013).
About 64,000 (15%) of roughly 420,000 compounds were called active. Inconclusive results (about 27%) are left out. The call rests on the fitted dose curve; in most records, active means well fitted inhibition curve with a large enough effect; inconclusive means small, poorly fitted or top-dose-only effect; inactive means flat fitted curve, though single readings scatter. Not all results are given here. Entries that show only a call come without a potency.

Experiment: qHTS for Inhibitors of human tyrosyl-DNA phosphodiesterase 1 (TDP1): qHTS in cells in absence of CPT; further: nearly all actives have a fitted effect of over 55% in size
Details: DT40 Tdp1-/- hTDP1 cells, no CPT, ATP luminescence, 48 h; activity change, negative = growth inhibition: at 46.2 µM (top of the series)
Summary of the method: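 A cellular qHTS used chicken DT40 cells lacking endogenous Tdp1 but carrying stably transfected human TDP1. Compounds were applied without camptothecin, and cell growth kinetics were judged by ATP-dependent luminescence after ≥48 hr.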
Potency means the concentration at half of the fitted maximal effect.

SMILES | Potency
O=C(Nc1ccc2c(c1)OCO2)c1ccc(N2C(=O)c3ccccc3C2=O)cc1 | inactive
COc1ccccc1CSc1nc2ccccc2[nH]1 | inactive
CCn1cc(C(=O)N2CCN(Cc3ccc4c(c3)OCO4)CC2)c2cc(OC)c(OC)cc2c1=O | inactive
N#Cc1cccc(NC(=O)CN2CCCCCC2)c1 | inactive
CC(C)OCCCNc1ncnc2c1[nH]c1ccc(F)cc12 | 2.91 µM (active)
CSc1ccc(/C=N\NC(=O)CC(=O)NC(C)C)cc1 | inactive
Cc1ccc2cccc(NC(=O)C(C)Oc3ccc(C)c(C)c3)c2n1 (stereo not given) | inactive
N#Cc1c(NC(=O)CCCl)sc2c1CCCCC2 | 18.4 µM (active)
O=C(NN1C(=O)C2C3C=CC(O3)C2C1=O)c1ccccc1 (stereo not given) | inactive
N#Cc1cccc(NC(=O)CCC2CCCC2)c1 | inactive
Cc1nn(-c2ncccn2)c2c1C(=O)CC(C)(C)C2Br (stereo not given) | 20.6 µM (active)
CSc1ccc(S(=O)(=O)N2CCC(C(=O)NCCc3ccccc3)CC2)cc1 | inactive
O=[N+]([O-])c1ccccc1SNc1ccccn1 | 16.4 µM (active)
NC(Cc1ccc(F)cc1)c1csc(Nc2nncc3ccccc23)n1 (stereo not given) | 4.11 µM (active)
CCCC(=O)OCC(=O)Nc1cc(Cl)ccc1[N+](=O)[O-] | inactive
CCC(C)(C)NC(=O)CN(Cc1cccs1)C(=O)CNS(=O)(=O)c1ccc(F)cc1 | inactive
CCOC(=O)C1CCN(C(=O)C2CCCN(S(=O)(=O)c3ccc(OC)c(Cl)c3)C2)CC1 (stereo not given) | 11.6 µM (active)
Cc1cc(C)nc(N/N=C/c2ccc([N+](=O)[O-])o2)n1 | 16.4 µM (active)
CC(=O)c1c(C)[nH]c(=S)c(C#N)c1-c1ccc(F)cc1 | inactive
COC(=O)c1sccc1NN1C(=O)c2ccccc2C1=O | inactive
Cc1nc2nc(SCC(=O)NCc3ccco3)nn2c(C)c1Cc1ccccc1 | inactive
CC(=O)c1c(C)[nH]c(C(=O)NCCCN2CCCC2)c1C | inactive
CC(CCn1cccn1)NC(=O)CCc1nnc(CCc2ccccc2)o1 (stereo not given) | inactive
CS(=O)(=O)c1ccc2nc(NC(=O)c3ccc(Cl)nc3)sc2c1 | inactive

SMILES | Potency
Cc1c(Cl)cccc1NC(=O)CCC(=O)N/N=C/c1ccco1 | inactive
Cc1ccc(-c2nc(CSCC(=O)NC3CCN(Cc4ccccc4)CC3)c(C)o2)cc1 | 16.4 µM (active)
C=C(C)CNc1cc(S(=O)(=O)N2CCOCC2)ccc1Oc1ccccc1 | 20.6 µM (active)
O=C(Cn1ccc(=O)[nH]c1=O)Nc1ccc(C(=O)O)c(O)c1 | inactive
Cc1nnc(SCCCCSc2nnc(C)c(=O)[nH]2)[nH]c1=O | inactive
c1ccc2[nH]c(NCCN3CCOCC3)nc2c1 | inactive
Cc1cc(C)nc(SCC(=O)c2ccc(Cl)cc2)n1 | inactive
CCOC(=O)c1c(C)[nH]c(C)c1S(=O)(=O)N1CCCC(C(=O)NCc2ccccc2Cl)C1 (stereo not given) | inactive
O=C(O)CCCN1C(=O)c2ccccc2Sc2ncccc21 | inactive
CCOc1ccc(-c2nonc2NC(=O)c2oc3ccc(CC)cc3c2C)cc1 | 20.6 µM (active)
O=C(NC1(C(F)(F)F)NC(=O)N(C2CCCCC2)C1=O)c1ccco1 (stereo not given) | inactive
NC(=O)c1ccc(Nc2ccc3nonc3c2[N+](=O)[O-])cc1 | inactive
CCCS(=O)(=O)N1CCC(n2c(C(F)(F)F)nc3cccnc32)CC1 | 5.17 µM (active)
Cc1cccc(CC(=O)N2CCN=C2SCc2ccc([N+](=O)[O-])cc2)c1 | 16.4 µM (active)
CCCC(=O)Nc1ncnc2c1ncn2[C@@H]1O[C@@H]2OP(=O)(O)OC[C@H]2[C@H]1OC(=O)CCC | inactive
CN1CC(O)c2cc(N=NC(N)=O)c(O)cc21 (stereo not given) | inactive
CCN1CCN(c2nc(Nc3cc(OC)ccc3OC)nc(Nc3cc(OC)ccc3OC)n2)CC1 | 23.1 µM (active)
Cc1ccc(S(=O)(=O)N2CCN(c3nc(-n4cnc5ccccc54)nc4ccccc34)CC2)cc1 | inactive
CCC1=Nc2cc(C(=O)NCC(C)c3ccccc3)ccc2Sc2ccc(C)cc21 (stereo not given) | 23.1 µM (active)
NS(=O)(=O)c1ccc(CNC(=O)c2cc(S(=O)(=O)N3CCOCC3)ccc2N2CCCC2)cc1 | inactive
CC/C(=N\O)C(C)(C)/[N+]([O-])=C/c1ccc(Br)cc1 | inactive
COc1cc(NC(=O)NCC2CCN(Cc3ccc(C)cc3)CC2)cc(OC)c1OC | inactive
CC(=O)OC(C)C[N+](C)(C)C (stereo not given) | inactive
COc1ccccc1Cn1c(C)nnc1-c1cnn(C)c1N | inactive

SMILES | Potency
COC(OC)c1ccnc(SCc2ccccc2Cl)n1 | inactive
CC1=C(C)CC(C(=O)NC(C)CCc2ccccc2)C(C(=O)O)C1 (stereo not given) | inactive
CC(=O)Nc1ccc(C(=O)Nc2cc(S(=O)(=O)N3CCOCC3)ccc2N2CCOCC2)cc1 | inactive
O=C(CSc1nc2c(c(=O)[nH]1)CN(Cc1ccc(F)cc1)CC2)Nc1ccccc1Cl | inactive
COc1cc2nc(Cl)nc(NCCO)c2cc1OC | inactive
COc1ccc(OCC(=O)OCC(=O)Nc2ccc(S(=O)(=O)N3CCCCC3)cc2)cc1 | inactive
CSc1ncccc1C(=O)Nc1cccc(S(=O)(=O)N2CCOCC2)c1 | inactive
COC(=O)CN(c1nc(C)c(Cl)c(OC)n1)S(=O)(=O)c1ccc(C)cc1 | inactive
O=C(OCc1cn([C@H]2C[C@H](c3ccccc3)N(C(=O)c3cccs3)C[C@@H]2O)nn1)c1ccccc1 | 18.4 µM (active)
NS(=O)(=O)c1cccnc1Nc1cccc(Cl)c1 | inactive
CC(C)c1ccc(NC(=O)NC2CCCCC2)cc1 | 20.6 µM (active)
CCCc1ccc(OCC(O)CN2CCN(CCO)CC2)cc1 (stereo not given) | inactive
COc1ccc(-c2cc(-c3ccccc3)nc3c2COc2ccc(Cl)cc2-3)cc1 | inactive
CC(CC(=O)O)CC(=O)NNC(=O)c1cccc(Br)c1 (stereo not given) | inactive
O=C(O)CCCCC(=O)O | inactive
COc1ccc(NC(=O)Nc2ccc3nc(C)c(C)nc3c2)cc1 | inactive
CCOc1ccc2nc(N(CCN(C)C)C(=O)c3ccc4ccccc4c3)sc2c1 | inactive
Cc1cccc(-n2c(Cc3cc(=O)[nH]c(=O)[nH]3)nnc2SC(C)C)c1 | inactive
CCCCCCNC(=O)CSc1nccn1Cc1ccccc1 | inactive
Cc1cccc(NC(=O)CSCC(=O)Nc2nnc(C3CC3)s2)c1 | inactive
CCOC(=O)c1cc2cc(-c3c(C(=O)OCC)oc4cc(O)cc(O)c4c3=O)ccc2o1 | 23.1 µM (active)
CC1O[C@@H](Oc2c(-c3ccc(O)c(O)c3)oc3cc(O)cc(O)c3c2=O)C(O)C(O)C1O (stereo not given in full) | inactive
